Test results published in PubChem BioAssay (NCI).
This is part of a sample that, as a whole, favours compounds with a hit. Of some 83,000 tested, about 20% had one in any assay.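 Compound tested at a single concentration for 48 hours in 96-well plates; a percent growth value below 10 was scored as active.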 A number with no mark means an inactive call. Activity calls are given as the source filed them.

How the values were obtained:
Test in all cases: NCI-60 one-dose screen, 48 h (100 = growth as untreated, 0 = no growth, -100 = all killed)
Conditions in all cases: 10 µM unless noted
NCI-H23 lung = tested on: NCI-H23 lung
NCI-H226 lung = tested on: NCI-H226 lung
NCI-H322M lung = tested on: NCI-H322M lung
HOP-62 NSCLC = tested on: HOP-62 NSCLC
NCI-H460 lung = tested on: NCI-H460 lung
HOP-92 NSCLC = tested on: HOP-92 NSCLC
NCI-H522 lung = tested on: NCI-H522 lung
A549/ATCC NSCLC = tested on: A549/ATCC NSCLC
786-0 renal = tested on: 786-0 renal
COLO 205 colon = tested on: COLO 205 colon
DU-145 prostate = tested on: DU-145 prostate
K-562 leukemia = tested on: K-562 leukemia
MALME-3M melanoma = tested on: MALME-3M melanoma
MDA-MB-231 breast = tested on: MDA-MB-231 breast
RXF 393 renal = tested on: RXF 393 renal
SF-268 CNS = tested on: SF-268 CNS
SF-295 CNS = tested on: SF-295 CNS
SF-539 CNS = tested on: SF-539 CNS
UACC-257 melanoma = tested on: UACC-257 melanoma
M14 melanoma = tested on: M14 melanoma

| SMILES | growth (NCI-H23 lung) | growth (NCI-H226 lung) | growth (NCI-H322M lung) | growth (HOP-62 NSCLC) | growth (NCI-H460 lung) | growth (HOP-92 NSCLC) | growth (NCI-H522 lung) | growth (A549/ATCC NSCLC) | growth (786-0 renal) | growth (COLO 205 colon) | growth (DU-145 prostate) | growth (K-562 leukemia) | growth (MALME-3M melanoma) | growth (MDA-MB-231 breast) | growth (RXF 393 renal) | growth (SF-268 CNS) | growth (SF-295 CNS) | growth (SF-539 CNS) | growth (UACC-257 melanoma) | growth (M14 melanoma) |
| --- | --- | --- | --- | --- | --- | --- | --- | --- | --- | --- | --- | --- | --- | --- | --- | --- | --- | --- | --- | --- |
| CCOC(=O)c1nnn(-c2no[n+]([O-])c2-c2ccc(OC)cc2)c1COc1cccc2cccnc12 | 31.6% | 8.91% (active) | 98.8% | 30.6% | 8.47% (active) | 17.6% | -52.7% (active) | 71.9% | 25.8% | -25% (active) | 11.8% | 11.9% | 68.6% | 17% | 22.5% | 21.8% | 33.4% | -3.16% (active) | 59.1% | 12.4% |
| Cc1ccc(S(=O)(=O)c2nc(-c3ccccc3)oc2SCC(N)=O)cc1 | 96.8% | 98.1% | 104% | 98.3% | 104% | 83.2% | 76.3% | 96.7% | 95% | 111% | 101% | 88.2% | 98.9% | 104% | 99% | 90% | 98.9% | 97.2% | 113% | 97.1% |
| c1cc(OCCN2CCCCCC2)ccc1CNc1ccc2nc(CCC3CCCCC3)[nH]c2c1 | 82.6% | 60.8% | 81.7% | 60.5% | 68.3% | 23.3% | 68.5% | 70.8% | 54.2% | -48% (active) | 69.8% | 3.02% (active) | -72.6% (active) | 25.5% | 56.2% | 69.9% | 79.1% | 72.8% | 31.8% | -69.9% (active) |
| Cc1cccc(-c2nc(C(C)C)sc2-c2ccnc(NCCCNS(=O)(=O)c3ccc(Cl)cc3)c2)c1 | 84.9% | 81.4% | 95.1% | 91.6% | 70.1% | 83.1% | 55.4% | 74.8% | 76.3% | 60.8% | 78.2% | 30.5% | 99.9% | 76.5% | 103% | 67.4% | 80.7% | 84.2% | 113% | 82.2% |
| CNC(=O)c1cc(Oc2ccc3c(c2)sc2nc(-c4ccc(NC(=O)[C@@H](NC(=O)OC)C(C)C)cc4)cn23)ccn1 | 77.6% | 56.9% | 107% | 82.5% | 87.6% | 61.7% | 43.6% | 80.8% | 87.4% | 63.9% | 84.8% | 47.3% | 49.4% | 71.9% | 85.3% | 82.5% | 68.7% | 88.2% | 59.5% | 64.1% |
| CCCc1cc(=O)oc2c(C(=O)CC(C)C)c(O)c(CC=C(C)C)c(O)c12 | -29.1% (active) | 23.5% | 22.3% | 51.1% | 15.8% | -25.5% (active) | 16% | 23.8% | 29.2% | 50.3% | 31.3% | 14.3% | -6.82% (active) | -15.9% (active) | 27.3% | 26.5% | 17.8% | 42.2% | 22.7% | 33.6% |
| COc1ccc(C(O)c2cc3c(N)c(C(=O)Nc4cccc5ccccc45)sc3nc2C)cc1 (stereo not given) | 23.3% | 18.6% | 39.1% | 25.6% | -20.2% (active) | 51% | 0% (active) | 11.6% | 16.2% | -34.3% (active) | 1.19% (active) | 12% | 27.7% | 13.6% | 27% | 9.53% (active) | 12.9% | 4.62% (active) | 35.3% | 15% |
| CN(C)CCCC1(c2ccc(F)cc2)OCc2cc(-c3csc4ccccc34)ccc21 (stereo not given) | 48.2% | 87.3% | 27% | 39.2% | -89.9% (active) | 26.4% | 7.99% (active) | 24.4% | 52.8% | -67.8% (active) | -0.822% (active) | -31.8% (active) | -92.1% (active) | 10.6% | 4.01% (active) | 38.6% | -52% (active) | -81.7% (active) | -48% (active) | -57% (active) |
| COc1cc(Cc2cc(-c3ccccc3)nn(Cc3ccccc3)c2=O)cc(OC)c1OC | 37.4% | 46.2% | 78.5% | 66.1% | 37.3% | 51.1% | 28.4% | 19.9% | 49.9% | 15.5% | 77.7% | 20.6% | 35.2% | 50.1% | 31.7% | 47.4% | 31.5% | 70% | 32% | 44.1% |
| O=C1/C(=C/c2ccc(Cl)cc2)CN(C(=O)C(Cl)Cl)C/C1=C\c1ccc(Cl)cc1 | -69.2% (active) | -24.4% (active) | -70.9% (active) | -61.5% (active) | -64.9% (active) | -59.9% (active) | -60.3% (active) | -21.2% (active) | -80.2% (active) | -68.5% (active) | -89.7% (active) | -3.91% (active) | -65% (active) | -23.9% (active) | -88.2% (active) | -74.9% (active) | -86.7% (active) | -96.3% (active) | -42.3% (active) | -68.7% (active) |
| Oc1ccc(-c2nc3ccc4[nH]ncc4c3c3c2CCCC3)c(F)c1 | 29.5% | 56.4% | 37.8% | 35.7% | 29% | 68.9% | -4.04% (active) | 15.7% | 29.4% | 77.4% | 37% | 19.5% | 24.9% | 59.9% | 16% | 36.5% | 43.6% | 15.6% | 44.5% | 16.7% |
| CCCOC(=O)Nc1nc2ccc(SCC)cc2s1 | 91.9% | 92.9% | 99.3% | 81.4% | 79.6% | 96.1% | 65.6% | 80.5% | 93.9% | 72.2% | 94.6% | 26.2% | 77.9% | 82.9% | 95.8% | 92.8% | 80.8% | 80.9% | 96.4% | 46.5% |
| CCN(CC)CCOc1ccc2c(-c3ccccc3)c(-c3ccc(OC)cc3)c(=O)oc2c1 | 70.3% | 85.2% | 122% | 95% | 57.4% | 63.9% | 66.8% | 70.6% | 65.9% | -38.8% (active) | 95.6% | 25% | 83% | 67.3% | 50.9% | 89.8% | 62.9% | 58.7% | 18.1% | -7.02% (active) |
| O=c1oc2c(cnc3ccccc32)cc1-c1cccc(Cl)c1 | 101% | 96.2% | 104% | 113% | 106% | 81.7% | 101% | 104% | 106% | 118% | 108% | 89% | 103% | 97.6% | 112% | 98.8% | 101% | 95.2% | 101% | 112% |
| Cc1c(C(C)(C)O)cn2ncnc(Oc3ccc(NC(=O)Nc4ccc(Cl)c(C(F)(F)F)c4)c(F)c3)c12 | 30.6% | 62.6% | 92.1% | 101% | 25.9% | 36.4% | 39.9% | 41.2% | 64.8% | 72.8% | 80.6% | 25.4% | 91.4% | 73.3% | 72.4% | 63.6% | 36.4% | 41% | 80% | 55.1% |
